Source: the supplement of paper PMC10515830
Where a name gives a salt, the structure may show the parent alone.

Tests used:
Conditions in all cases: 10 µM; exposure time 6 h
[1] = tested on: Danio rerio larvae (5 dpf); test: difference in excitability vs DMSO (percentage points); higher = more excitable than DMSO
Outline: (§1)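 Wild-type zebrafish larvae at 5 dpf were kept in 96-well plates and exposed for 6 h to 100 µL egg water holding library compound at a final concentration of 10 µM. From 3 h into exposure, the plates were held at 28.5 ℃ and photographed every 6 s through a 3-h programme of moving lines and 100 ms, 400Hz tones. Each behaviour was scored by Z-LaP Tracker, a DeepLabCut model, and averaged over 48 larvae per compound. Every value gives the compound mean minus the vehicle control mean, in percentage points.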

[2] = tested on: Danio rerio larvae (5 dpf); test: difference in startle response vs DMSO (percentage points); higher = stronger startle than DMSO
Outline: as §1

[3] = tested on: Danio rerio larvae (5 dpf); test: difference in activity during first hour vs DMSO (percentage points); higher = more activity than DMSO
Outline: as §1

[4] = tested on: Danio rerio larvae (5 dpf); test: difference in habituation to acoustic stimuli vs DMSO (percentage points); higher = more habituation than DMSO
Outline: as §1

[5] = tested on: Danio rerio larvae (5 dpf); test: difference in combined optomotor response to red, green and blue moving lines vs DMSO (percentage points); higher = stronger optomotor response than DMSO
Outline: as §1

SMILES	difference in excitability [1]	difference in startle response [2]	difference in activity during first hour [3]	difference in habituation to acoustic stimuli [4]	difference [5]
C=C1CCN([C@H](C)[C@](O)(Cn2cncn2)c2ccc(F)cc2F)CC1 [Efinaconazole]	14.8	-1.57	-5.8	-7.46	1.58
CCCSc1nc(N[C@@H]2C[C@H]2c2ccc(F)c(F)c2)c2nnn([C@@H]3C[C@H](OCCO)[C@@H](O)[C@H]3O)c2n1 [Ticagrelor]	4.33	1.19	2.64	1.79	9.27
O=C(O)COCCN1CCN(C(c2ccccc2)c2ccc(Cl)cc2)CC1 (stereo not given) [Cetirizine (hydrochloride)]	-1.62	2.46	4.04	-2.99	6.72
COC(=O)/C=C/C(=O)OC [Dimethyl fumarate]	19.8	-1.87	20.1	-2.23	12
Cc1nnc(SCC2=C(C(=O)O)N3C(=O)[C@@H](NC(=O)Cn4cnnn4)[C@H]3SC2)s1 [Cefazolin (sodium salt)]	9.87	-2.79	7.43	-0.463	5.77
O=C(CCCN1CCC(O)(c2ccc(Cl)cc2)CC1)c1ccc(F)cc1 [Haloperidol]	17.7	-2.56	12.4	-7.67	-5.9
CCOC(=O)[C@H](CCc1ccccc1)N[C@@H](C)C(=O)N1CCC[C@H]1C(=O)O [Enalapril (maleate)]	0.733	3.17	-0.995	-3.38	7.06
Cc1ncc([N+](=O)[O-])n1CCO [Metronidazole]	5.42	1.25	-3.64	-2.4	7.32
COc1cc(Cc2cnc(N)nc2N)cc(OC)c1OC [Trimethoprim]	2.02	3.93	12.5	-7.9	12.7
Nc1nc2[nH]cc(CCc3ccc(C(=O)N[C@@H](CCC(=O)O)C(=O)O)cc3)c2c(=O)[nH]1 [Pemetrexed (sodium salt hydrate)]	7.7	-0.109	-1.67	4.63	5.29
NC(=O)N1c2ccccc2CC(=O)c2ccccc21 [Oxcarbazepine]	-3.21	8.33	10.1	0.525	8.73
Cc1cc(C(C)(C)C)c(O)c(C)c1CC1=NCCN1 [Oxymetazoline (hydrochloride)]	2.23	-0.966	-13.2	6.77	0.729
COc1ccc(-n2nc(C(N)=O)c3c2C(=O)N(c2ccc(N4CCCCC4=O)cc2)CC3)cc1 [Apixaban]	-0.692	-6.58	1.99	4.29	10.4
Nc1nc(NC2CC2)c2ncn([C@H]3C=C[C@@H](CO)C3)c2n1 [Abacavir (sulfate)]	-1.01	-0.154	7.36	-0.118	5.64
Cn1ccnc1S [Methimazole]	-1.48	3.48	-0.609	0.155	3.45
NC(=O)N1c2ccccc2C=Cc2ccccc21 [Carbamazepine]	-5.41	5.12	-2.57	0.458	11.2
CN1C(=O)OC(C)(C)C1=O [Trimethadione]	6.43	11.1	-6	3.86	-0.0394
CCOC(=O)C1=C(COCCN)NC(C)=C(C(=O)OC)C1c1ccccc1Cl (stereo not given) [Amlodipine]	4.37	-5.58	1.69	0.668	7.23
CC(C)Cc1ccc(C(C)C(=O)O)cc1 (racemic) [(±)-Ibuprofen]	15.5	-4.17	-2.46	3.85	6.34
CCCCCCCC/C=C\CCCCCCCC(=O)NCCO [Oleoyl Ethanolamide]	3.95	1.17	2.47	-3.04	-0.503
C[C@@](Cc1ccc(O)c(O)c1)(NN)C(=O)O [Carbidopa (hydrate)]	5.76	3.77	4.48	-7.23	6.07
C=C(CC)C(=O)c1ccc(OCC(=O)O)c(Cl)c1Cl [Ethacrynic Acid]	4.29	4.46	19.4	-1.45	6.1
C[C@@H]1C[C@H]2[C@@H]3CCC4=CC(=O)C=C[C@]4(C)[C@@]3(F)[C@@H](O)C[C@]2(C)[C@H]1C(=O)CO [Desoximetasone]	2.03	4.16	-4.98	2.48	0.705
CCN1CC(CCN2CCOCC2)C(c2ccccc2)(c2ccccc2)C1=O (stereo not given) [Doxapram (hydrochloride hydrate)]	1.64	-4.79	16.8	-5.51	1.89
COc1ccc2c(O[C@@H]3C[C@H]4C(=O)N[C@]5(C(=O)NS(=O)(=O)C6CC6)C[C@H]5/C=C\CCCCN(C)C(=O)[C@@H]4C3)cc(-c3nc(C(C)C)cs3)nc2c1C [Simeprevir (sodium salt)]	13.8	-3.43	25.2	3.8	8.38
